A short description of test [1]: rescue of polyQ-huntingtin neuronal dysfunction in worms, whole organism, C. elegans mechanosensory neurons, N-terminal huntingtin (AID 1599). The following applies: touch response, stronger effect = higher value.
Test [2] can be described thus: reducers of polyQ inclusions in PC12 cells, cell-based, NGF-treated PC12, GFPQ80 (AID 1614).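 Further: lower means fewer inclusions and 0 means no inclusions at all.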 The following applies: PC12 NGF-treated GFP-polyQ80 inclusion reduction.
Test [3] can be described thus: suppressors of polyglutamine aggregation in yeast, 75Q-TubH (AID 1616). The settings on record: S. cerevisiae 75Q-TubH polyglutamine aggregation suppression; stronger effect = higher value.
Test [4] can be described thus: hESC survival regulators, cell-based (AID 493140).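 Further: cells exposed to compounds for four days before counting.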 The settings on record: human embryonic stem cell survival screen; stronger effect = higher value.
Test [5] relates to Hepatitis C virus NS3 helicase. Nature of the test: HCV NS3 helicase inhibitors, primary screen, biochemical, fluorescence polarization, LOPAC1280 library (AID 687035; in the data active means inhibition above about 37%). The following applies: Purified HCV NS3 helicase, Cy5-dT15 ssDNA binding fluorescence polarization; stronger effect = higher value; concentration not given here.
A short description of test [6]: Cy5 fluorescence quenching or enhancement artefacts, artefact control for HCV NS3 helicase inhibitor project, biochemical, LOPAC1280 (AID 687037). The settings on record: Cy5-DNA-NS3h complex fluorescence interference counterscreen.
Test [7] in a line: growth inhibition of DIPG glioma cells, dose response, cell-based, SU-DIPG-XIII, MIPE4.0, CellTiter-Glo, qHTS (AID 1347061; cut-off not given, nearly all actives have AC50 up to about 37 µM;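 further: cells exposed to compound for 48 hours before readout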). The following applies: SU-DIPG-XIII viability, CellTiter-Glo ATP luminescence.
Test [8] is described as follows: growth inhibition of DIPG glioma cells, dose response, cell-based, JHH-DIPG-1, MIPE4.0, CellTiter-Glo, qHTS (AID 1347062; cut-off not given, nearly all actives have AC50 up to about 27 µM). The settings on record: JHH-DIPG-1 viability, CellTiter-Glo ATP luminescence.
A short description of test [9]: SU-DIPG-VI glioma cell viability, MIPE4.0 library, CellTiter-Glo luminescence, qHTS (AID 1347066; cut-off not given, nearly all actives have AC50 up to about 30 µM;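 further: cells exposed to compound for 48 hours before readout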). The following applies: CellTiter-Glo ATP luminescence.
A short description of test [10]: phospholipid biosynthesis inhibitors in animal cells, primary screen, cell-based, LOPAC library, screen 4 (AID 1347384). The settings on record: phospholipid biosynthesis inhibition screen, at 10 µM.
The nature of test [11]: growth inhibition of DIPG glioma cells, dose response, cell-based, SU-DIPG-IV, MIPE4.0, CellTiter-Glo, qHTS (AID 1347063; cut-off not given, nearly all actives have AC50 up to about 30 µM;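 further: compound exposure lasted 48 hours before the viability readout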). The following applies: SU-DIPG-IV viability, CellTiter-Glo ATP luminescence.
Test [12] in a line: circadian clock period modulators, cell-based, LOPAC library, luminescence reporter (AID 2774).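 Further: values are relative to mean of DMSO wells on each plate.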 The following applies: circadian reporter cells, at 7 µM, actives lie on both sides.
Test [13] is described as follows: LFS_MB_1R medulloblastoma cell growth inhibition, synergistic combos for chromothripsis tumors, cisplatin or BGB combos (AID 1671452; in the data active means inhibition above about 80%;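 further: cells exposed for 96 hours before readout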). The following applies: LFS_MB_1R medulloblastoma cells, stronger effect = higher value.
A short description of test [14]: MDA-MB-436 breast carcinoma cell growth inhibition, synergistic combos for chromothripsis tumors, BGB or cisplatin combos (AID 1671458).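 Further: cells exposed for 96 hours; 0% = vehicle DMSO and 100% = killing by high DMSO.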 The following applies: MDA-MB-436 breast carcinoma growth inhibition, drug combinations, stronger effect = higher value.
The nature of test [15]: growth inhibition of BT084 medulloblastoma cells, cell-based, ICGC_MB145, cisplatin and BGB IC40 combos (AID 1671461; in the data active means inhibition above about 80%;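 further: cells exposed to drugs for 96 hours; 0% = vehicle DMSO and 100% = high DMSO full killing control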). The following applies: drug combinations, stronger effect = higher value.
The nature of test [16]: growth inhibition of RCMB18 medulloblastoma cells, cell-based, cisplatin and BGB IC40 combos (AID 1671462; in the data active means inhibition above about 80%;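 further: cells exposed to compound for four days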). The settings on record: stronger effect = higher value.
Test [17] is described as follows: growth inhibition of CRL1545 osteosarcoma cells, cell-based, cisplatin and BGB IC20 combos (AID 1671464; in the data active means inhibition above about 80%;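 further: cells exposed to compound for 96 hours before readout; 0% = vehicle DMSO and 100% = high DMSO killing control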). The settings on record: stronger effect = higher value.
A short description of test [18]: growth inhibition of DIPG glioma cells, dose response, cell-based, SU-DIPG-XVII, MIPE5.0, CellTiter-Glo, qHTS (AID 1347060; cut-off not given, nearly all actives have AC50 up to about 26 µM). The settings on record: SU-DIPG-XVII viability, CellTiter-Glo ATP luminescence.
Test [19] is described as follows: JHH-DIPG-1 glioma cell viability, MIPE5.0 library, CellTiter-Glo luminescence, qHTS (AID 1347067; cut-off not given, nearly all actives have AC50 up to about 26 µM;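 further: cells exposed to compound for 48 hours before readout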). The following applies: JHH-DIPG-1 glioma viability, CellTiter-Glo ATP luminescence.
Test [20] is described as follows: SU-DIPG-XXV glioma cell viability, MIPE5.0 library, qHTS (AID 1347068; cut-off not given, nearly all actives have IC50 up to about 30 µM).
The mark [21] stands for this setting: measured here: combination with BGB IC40, at 0.05 µM.
Setting [22] is: measured here: combination with cisplatin, at 0.5 µM.
The mark [23] stands for this setting: measured here: combination with cisplatin, at 5 µM.
Where [24] appears, read: measured here: BGB combination, at 0.5 µM.
Where [25] appears, read: measured here: BGB combination, at 5 µM.
The mark [26] stands for this setting: measured here: cisplatin combination, at 0.5 µM.
Setting [27] is: measured here: cisplatin combination, at 5 µM.
The mark [28] stands for this setting: cisplatin combination, at 0.5 µM.
Where [29] appears, read: measured here: BGB IC40 combination 0.05 uM, at 0.05 µM.
The mark [30] stands for this setting: measured here: BGB IC40 combination, at 0.05 µM.
The mark [31] stands for this setting: measured here: with BGB IC20 combination, at 0.5 µM.
[32] abbreviates: measured here: with cisplatin IC20 combination, at 0.5 µM.

Each structure is given as a SMILES string. Where “and” joins values, the source holds several entries; their conditions need not be identical. Identical values can stand only once. Records with an inconclusive call do not appear. For some of these results: Entries with a potency or affinity are not part of this list. Calls of active or inactive are those of the source. Unless noted, how the calls were made is not given here.

On to `NCc1ccc(S(N)(=O)=O)cc1`, for which the rescue above control in test [1] is -7.83. In addition, in test [2], the inclusion score was 2. The same compound gave an aggregation suppression score in test [3] of 1.05. Also, in test [4], the survival is 13.4 (inactive).

As for `COc1cc2nc(N(C)CCCNC(=O)C3CCCO3)nc(N)c2cc1OC` (configuration not stated), in test [4], the survival is 6.42 (inactive). Besides, the inhibition in [5] is -3% (inactive). For the same compound, the fluorescence ratio (interference) in [6] was 1 (inactive). Besides, the compound was called inactive in test [7], in test [8], in [9] and in test [10].

Consider `CN(C)CCc1c[nH]c2ccc(C[C@H]3COC(=O)N3)cc12`, for which the compound was classed as inactive in test [7], in test [8], in test [11] and in [9].

Compound `Cn1cnc([N+](=O)[O-])c1Sc1ncnc2nc[nH]c12` showed a rescue above control in [1] of -3.67. In [2], this compound registered an inclusion score of 2. This compound gave an aggregation suppression score in test [3] of 1.11. In addition, the period change in test [12] is 0.485 h (inactive). Besides, the survival in test [4] is 7.25 (inactive). Moreover, the inhibition in test [5] is -2% (inactive); in test [13] (at 0.5 µM), -1.99% (inactive) and -33.4% (inactive); in [13] (setting [21]), -14.2% and -22.8%; in [13] (setting [22]), -2.77% and -51.2%; in [13] (setting [23]), 10.1% and -28.7%; in [14] (at 0.5 µM), -2.35% (inactive) and 8.87% (inactive). For the same compound, the inhibition in [14] (setting [24]) is -11.4% and 6.51%; in test [14] (setting [25]), 17.6% and 21.4%; in test [14] (setting [26]) it was -16% and 2.87%; in test [14] (setting [27]), 26.8% and 35.6%; in test [15] (at 0.5 µM) it was -16.8% (inactive) and 4.68% (inactive); in [15] (setting [28]) it was -15.8% and -6.89%. In addition, the inhibition in [15] (cisplatin combination, at 5 µM) was -45.6% and -9.16%; in test [15] (setting [29]), 2.92% and 62.8%; in test [15] (single agent, at 5 µM), -13.5% and -5.72%; in [16] (at 0.5 µM), -11.9% (inactive) and -11.3% (inactive); in test [16] (cisplatin combo, at 5 µM) it was 4.98% and -8.51%; in [16] (setting [30]), -6.18% and -2.54%. Further, the inhibition is -8.48% and -16.8% in test [16] (setting [22]); -19.3% and -29.9% in test [16] (single agent, at 5 µM); -10.1% (inactive) and 15.6% (inactive) in [17] (at 0.5 µM); 23.3% and -13% in [17] (setting [31]); -26.8% and 29.9% in test [17] (setting [32]); 10.6% and 46.1% in [17] (single agent, at 0.05 µM). Further, in [17] (single agent, at 5 µM), the inhibition was 25.6% and 21%. Further, in test [6], the fluorescence ratio (interference) is 1 (inactive). Also, the result in [11] and in test [10] was inactive.

As for `CCCCCCNC(=O)n1cc(F)c(=O)[nH]c1=O`, the outcome in [18], in test [8], in test [9], in test [19] and in [10] was inactive. For the same compound, the inhibition in test [13] (at 0.5 µM) is -10.6% (inactive) and -21.3% (inactive); in [13] (setting [21]) it was -28.1% and 5.33%; in test [13] (setting [22]), -15.3% and -53.6%; in [13] (setting [23]), -40% and -9.49%; in test [14] (at 0.5 µM), -3.42% (inactive) and -19.4% (inactive); in test [14] (setting [24]), -7.14% and -19.3%. For the same compound, the inhibition in test [14] (setting [25]) was 9.33% and -1.4%; in test [14] (setting [26]), -19.1% and -44.2%; in test [14] (setting [27]) it was 33.3% and 25.8%; in test [15] (at 0.5 µM) it was -1.98% (inactive) and -19.4% (inactive); in [15] (setting [28]) it was -28.3% and -28.4%; in test [15] (cisplatin combination, at 5 µM), -14.4% and -69.9%. In addition, the inhibition was -34% and -12% in [15] (setting [29]); 6.42% and -7.55% in test [15] (single agent, at 5 µM); -8.71% (inactive) and -17.6% (inactive) in test [16] (at 0.5 µM); -32.4% and 29.2% in test [16] (cisplatin combo, at 5 µM); -13.3% and -15% in test [16] (setting [30]); -7.21% and -15.6% in [16] (setting [22]). Besides, the inhibition in test [16] (single agent, at 5 µM) is 54.2% and -12.5%; in [17] (at 0.5 µM), -38.9% (inactive) and -6.62% (inactive); in [17] (setting [31]), -31.2% and -14.7%; in [17] (setting [32]), -45.1% and -2.6%; in [17] (single agent, at 0.05 µM), -9.97% and 20.9%; in test [17] (single agent, at 5 µM), -10.7% and 10.5%.

`CCCNCC(O)COc1ccccc1C(=O)CCc1ccccc1` (configuration not stated): the rescue above control in test [1] amounted to 2.07. In test [2], this compound registered an inclusion score of 2. This compound also came in with an aggregation suppression score in test [3] of 0.81. In addition, the period change in test [12] was -0.03 h (inactive). Also, in test [4], the survival is 6.75 (inactive). The inhibition in test [5] was -1% (inactive). Further, the fluorescence ratio (interference) in test [6] is 1 (inactive). Also, the result in [18], in test [8], in [9], in test [20] and in [10] was inactive.

In test [1], `NS(=O)(=O)c1cc2c(cc1Cl)NC=NS2(=O)=O` returned a rescue above control of 7.98. Moreover, in test [2], the inclusion score was 2. In test [3], the aggregation suppression score stood at 1.42. In addition, the period change in test [12] was 0.02 h (inactive). Further, the survival in test [4] was 13.6 (inactive). The inhibition in test [5] was -2% (inactive). The fluorescence ratio (interference) in test [6] is 0.9 (inactive). For the same compound, the compound was classed as inactive in [18], in [8], in test [11], in test [9], in [19] and in test [20]. Further, the outcome in [10] was inactive.

On to `O=S(=O)(O)CCS`, for which the rescue above control in [1] is -8.48. The same compound gave an inclusion score in test [2] of 2. This compound registered an aggregation suppression score in [3] of 1.35. Further, the compound was called inactive in test [18], in test [8], in test [11], in [9], in test [19] and in test [20].

These data come from PubChem BioAssay.
